Screening results as filed in PubChem.
HEK293 cAMP cs: parental HEK293 cAMP activation (counter-screen) | parental HEK293 CNG cAMP sensor, membrane potential fluorescence | Potency, µM (highest dose often 57.1 µM), inactives show top-dose activation, most hits filed as activators | 73,000 compounds, 2.5% hits | AID 938; also: % of control where 0% means no effect; nearly all actives have a fitted effect of over 55% in size
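Parental HEK 293 cells stably expressing a cAMP-gated CNG channel were loaded with membrane potential dye containing 100 uM RO 20-1724 for 60 min. Compound added for 30 min; depolarization read as fluorescence intensity at 590 nm.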
TSHR agonist: agonists of human thyroid stimulating hormone receptor; HEK293-CNG-TSHR cells (CNG channel as cAMP sensor), membrane potential dye, cAMP; Potency, µM (highest dose often 57.1 µM), without a hit: at the top dose activation, most hits filed as activators; 73,000 compounds, 0.48% hits; AID 926; active = well fitted activation curve with a large enough effect in the main read-out, with a control signal flat, not every such curve was filed as active; inconclusive = small, poorly fitted or top-dose-only effect, or a change in a side signal; inactive = no such curve, though single readings can be large or run the other way; % of control where 0% means no effect;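 also: the control signal comes from parental cells without the receptor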
Target sequence (P16473 whole entry, looked up): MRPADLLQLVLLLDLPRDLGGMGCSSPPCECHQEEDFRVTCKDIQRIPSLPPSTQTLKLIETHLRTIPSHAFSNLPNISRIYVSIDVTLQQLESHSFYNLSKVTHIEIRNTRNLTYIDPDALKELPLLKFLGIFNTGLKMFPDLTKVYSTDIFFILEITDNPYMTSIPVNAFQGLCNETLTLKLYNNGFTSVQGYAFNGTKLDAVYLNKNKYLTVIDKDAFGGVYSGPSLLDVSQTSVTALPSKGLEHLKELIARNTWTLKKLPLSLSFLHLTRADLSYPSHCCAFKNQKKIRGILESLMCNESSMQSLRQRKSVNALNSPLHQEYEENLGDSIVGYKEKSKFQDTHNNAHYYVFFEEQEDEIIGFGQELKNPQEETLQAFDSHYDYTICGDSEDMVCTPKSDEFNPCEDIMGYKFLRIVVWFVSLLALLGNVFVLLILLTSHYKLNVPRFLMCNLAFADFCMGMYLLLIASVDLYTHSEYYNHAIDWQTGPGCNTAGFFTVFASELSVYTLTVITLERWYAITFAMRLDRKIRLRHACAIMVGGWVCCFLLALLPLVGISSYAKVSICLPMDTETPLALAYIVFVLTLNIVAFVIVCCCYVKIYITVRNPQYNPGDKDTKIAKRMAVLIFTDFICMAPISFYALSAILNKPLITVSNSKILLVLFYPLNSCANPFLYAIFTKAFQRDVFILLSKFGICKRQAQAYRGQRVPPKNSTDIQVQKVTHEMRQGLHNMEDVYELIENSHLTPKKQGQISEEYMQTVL
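HEK 293 cells stably expressing TSHR and a modified CNG channel, with CNG-only parental cells as counterscreen, were preloaded 60 min at room temperature with membrane potential dye containing 100 uM RO 20-1724. Compound exposure was 30 min, and depolarization was read as fluorescence at 590 nm.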
CRE-bla Fsk: modulators of forskolin-stimulated CRE signaling in CHO cells; CHO CRE-bla reporter (cAMP response element driving beta-lactamase), forskolin EC10, beta-lactamase ratio; Potency, µM (series often up to 38.2 µM), inactives show top-dose activity change, negative = inhibition, hits mostly activators; 71,000 compounds, 2.5% hits; AID 662; active = well fitted activation curve with a large enough effect in the signal ratio, with a control signal flat, not every such curve was filed as active; inconclusive = small, poorly fitted or top-dose-only effect, or effect the other way, or a change in a side signal; the % refers to the signal ratio; also: % of control where 0% means no effect
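Modulation of forskolin-driven signalling is measured in CHO cells carrying a CRE-controlled beta-lactamase reporter. Cells are stimulated with EC10 NKH 477 in the presence of titrated compound for 3 h at 37 °C, then loaded with CCF4 for 2 h at room temperature.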
ERK AVP inh: inhibitors of vasopressin-stimulated ERK signaling pathway; HEK293-V1b, vasopressin-stimulated pERK AlphaScreen; Potency, µM (doses to about 57.5 µM), for the others: at the top dose activity, negative = inhibition, actives largely listed as inhibitors; 72,000 compounds, 0.99% hits; also: % is scaled to controls: 0 for no effect and ±100 for the full control effect; nearly all actives have a fitted effect of over 55% in size
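V1b-HEK293 cells; cpd 30 min 37C; 25 nM vasopressin 5 min; lyse 10 min; AlphaScreen beads 5 hr RT. Normalized to DMSO basal and 25 nM vasopressin; AC50 by Hill fit.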
Tau fil binding: binds recombinant human tau filaments. AID 596. recombinant tau filaments, thioflavin S fluorescence, 15 h; filaments grown with octadecylsulfate alongside compound. P10636. Potency, µM (doses to about 57.1 µM), for inactives: at the highest dose activity change, negative = inhibition. 71,000 compounds, 2% hits;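 also: % is scaled to controls: 0 for no effect and ±100 for the full control effect; actives lower thioflavin S fluorescence by blocking filaments or displacing dye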
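His-tagged recombinant human tau (exons 2, 3 and 10 included), 1 uM, was induced to fibrillize by 30 uM sodium octadecylsulfate with compound present. After 15 h at 37 C, thioflavine S fluorescence (ex 450, em 510 nm) was read.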
Starred values were filed as active, the others as inactive; ! = not active in a repeat; [ ] = dose if it differs, or a comment. Compounds with a hit are over-represented: about 7.4% of the library has one in this group of screens. Unless noted, calls follow the shape of the dose curve; as a rule, active = well fitted curve in the direction sought with a large enough effect; inconclusive = small, poorly fitted or top-dose-only effect, or another doubt; inactive = no such curve, though single readings can be large; an effect the other way counts as inactive or inconclusive. Potency is read from the fitted curve at half-maximal effect.

How did CCOc1ccc(OCC)c(NC(=O)CSc2nc3cccnc3n2C)c1 do in these assays?
HEK293 cAMP cs: 32µM*; TSHR agonist: inconclusive; CRE-bla Fsk: inconclusive; ERK AVP inh: -26%; Tau fil binding: -9%

What do the screens show for `Cc1cccc2sc(N)nc12`?
HEK293 cAMP cs: 6%; TSHR agonist: 5%; CRE-bla Fsk: -8%; ERK AVP inh: 5%; Tau fil binding: 6%

Results for C[N+](C)(C)CCN(Cc1cccs1)c1ccccn1 ?
HEK293 cAMP cs: -10%[11.4 µM]; TSHR agonist: 1%[11.4 µM]; CRE-bla Fsk: 1%[7.6 µM]; ERK AVP inh: -3%[11.5 µM]; Tau fil binding: 1%[11.4 µM]

How did CCOc1ccc(OCC)c(NC(=O)C2COc3ccccc3O2)c1 (configuration not stated) do in these assays?
HEK293 cAMP cs: 32µM*; TSHR agonist: inconclusive; CRE-bla Fsk: 28%; ERK AVP inh: 12%; Tau fil binding: 28%

How did O=C1C=CC(=Nc2cccc3c(N=C4C=CC(=O)O4)cccc23)O1 do in these assays?
HEK293 cAMP cs: 3%[11.4 µM]; TSHR agonist: 22%[11.4 µM]; CRE-bla Fsk: -7%[7.6 µM]; ERK AVP inh: 19%[11.5 µM]; Tau fil binding: -2%[11.4 µM]

What do the screens show for `COc1ccc(-c2nnc3sc(-c4ccco4)nn23)cc1OC`?
HEK293 cAMP cs: 27%; CRE-bla Fsk: inconclusive; ERK AVP inh: 21%; Tau fil binding: -22%

Results for CCC1CCCCN1C(=O)Cn1c(C(=O)OC)cc2ccsc21 (configuration not stated) ?
HEK293 cAMP cs: 25µM*; TSHR agonist: inconclusive; CRE-bla Fsk: 3%; ERK AVP inh: -9%; Tau fil binding: -5%

How did CSc1ccc(-c2c(C#N)c(N)nc3c2CCCC3)cc1 do in these assays?
HEK293 cAMP cs: 15%; CRE-bla Fsk: inconclusive; ERK AVP inh: 4%; Tau fil binding: -23%

How did C[C@H](N)C(=O)OC(C)(C)Cc1ccc(Cl)cc1 do in these assays?
HEK293 cAMP cs: -3%; TSHR agonist: -5%; CRE-bla Fsk: -3%; ERK AVP inh: 11%; Tau fil binding: -7%

Results for C=C1CCC2C(CC2(C)C)C(=C)CC/C1=N/O (configuration not stated) ?
ERK AVP inh: 28%

Results for COc1ccc(CN/C(C)=C(/C#N)C(N)=O)cc1OC ?
HEK293 cAMP cs: -2%; TSHR agonist: 13µM*; CRE-bla Fsk: inconclusive; ERK AVP inh: -15%; Tau fil binding: 4%

Results for O=C(O)[C@H](Cc1cc(I)c(O)c(I)c1)C1CCCCC1 ?
HEK293 cAMP cs: 3%[11.4 µM]; TSHR agonist: 6%[11.4 µM]; CRE-bla Fsk: -1%[7.6 µM]; ERK AVP inh: -19%[11.5 µM]; Tau fil binding: 14%[11.4 µM]

Results for Cc1nc2c(C(=O)N3CCCCC3)cnn2c(C)c1Cc1ccccc1F ?
HEK293 cAMP cs: inconclusive; TSHR agonist: inconclusive; CRE-bla Fsk: 17%; ERK AVP inh: 2%; Tau fil binding: -3%

How did COc1ccc(N2CCN(C(=O)c3ccc(NS(=O)(=O)c4ccc(F)cc4)cc3)CC2)cc1 do in these assays?
HEK293 cAMP cs: -27%; TSHR agonist: -9%; CRE-bla Fsk: inconclusive; ERK AVP inh: inconclusive; Tau fil binding: 16µM*

What do the screens show for `COc1ccc(NC(=O)c2cnc(C)cn2)cc1-n1cnnn1`?
HEK293 cAMP cs: -5%; TSHR agonist: 9%; CRE-bla Fsk: 5%; ERK AVP inh: 40µM*; Tau fil binding: -2%

How did COc1ccc(-c2nc(C#N)c(NCCCN(C)C)o2)cc1OC do in these assays?
HEK293 cAMP cs: 7%; TSHR agonist: 5%; CRE-bla Fsk: 6%; ERK AVP inh: -26%; Tau fil binding: -9%

Results for COc1cccc(-c2nc(NCCN3CCOCC3)c3ccccc3n2)c1 ?
HEK293 cAMP cs: -9%; TSHR agonist: 10%; CRE-bla Fsk: inconclusive; ERK AVP inh: -9%; Tau fil binding: -6%

What do the screens show for `COC(=O)c1ccccc1NC(=O)CSc1nc2ccccc2c(=O)[nH]1`?
HEK293 cAMP cs: inconclusive; TSHR agonist: inconclusive; CRE-bla Fsk: 7.9µM*; ERK AVP inh: -18%; Tau fil binding: -5%

How did OC[C@@H](O)CNc1ncnc2ccccc12 do in these assays?
HEK293 cAMP cs: 19%[11.4 µM]; TSHR agonist: 2%[11.4 µM]; CRE-bla Fsk: 10%[7.6 µM]; ERK AVP inh: -6%[11.5 µM]; Tau fil binding: 5%[11.4 µM]

Results for Cn1c(C(=O)NCCC2=CCCCC2)cc2c(=O)n3ccccc3nc21 ?
HEK293 cAMP cs: 8%; TSHR agonist: 7%; CRE-bla Fsk: 1.6µM*; ERK AVP inh: 7%; Tau fil binding: -28%

What do the screens show for `O=C(NCCN1CCOCC1)c1cc(-c2ccc(O)cc2)on1`?
HEK293 cAMP cs: 4%; TSHR agonist: -2%; CRE-bla Fsk: 5%; ERK AVP inh: -18%; Tau fil binding: 9%

What do the screens show for `CN(C)C(=O)c1ccc(-c2nc(-n3ccnc3)c3ccccc3n2)cc1`?
HEK293 cAMP cs: 9%; TSHR agonist: 0%; CRE-bla Fsk: inconclusive; ERK AVP inh: -28%; Tau fil binding: 8%

What do the screens show for `Cc1cc(C)c2nc3s/c(=C/c4ccc5c(c4)n(C)c(=O)n5C)c(=O)n3c2c1`?
HEK293 cAMP cs: 10%; TSHR agonist: 3%; CRE-bla Fsk: 2%; ERK AVP inh: -18%; Tau fil binding: 25µM*

How did O=C(Oc1ccccc1)N1CCC2(CCCN(c3ccccn3)C2)CC1 do in these assays?
HEK293 cAMP cs: 20µM*; TSHR agonist: inconclusive; CRE-bla Fsk: inconclusive; ERK AVP inh: 4%; Tau fil binding: -10%

Results for CC1(C)[C@@H]2CC[C@]1(CC(=O)O)[C@H](Cl)C2 ?
HEK293 cAMP cs: -10%[11.4 µM]; TSHR agonist: 6%[11.4 µM]; CRE-bla Fsk: -4%[7.6 µM]; ERK AVP inh: 7%[11.5 µM]; Tau fil binding: 3%[11.4 µM]

What do the screens show for `Oc1ccc(Cc2nccc3cc(O)c(O)cc23)cc1O`?
HEK293 cAMP cs: 3%[11.4 µM]; TSHR agonist: 0%[11.4 µM]; CRE-bla Fsk: inconclusive; ERK AVP inh: -6%[11.5 µM]; Tau fil binding: 6%[11.4 µM]

Results for COc1ccc(C(=O)N2CCC3(CCCN(C(=O)Nc4cccc(C#N)c4)C3)CC2)cc1 ?
HEK293 cAMP cs: 11%; TSHR agonist: 25µM*; CRE-bla Fsk: -12%; ERK AVP inh: -19%; Tau fil binding: 10%

What do the screens show for `Cc1cccc(N2CCN(C(=O)CCNS(=O)(=O)c3ccc4c(c3)CCC(=O)N4)CC2)c1C`?
HEK293 cAMP cs: 8%; TSHR agonist: 28%; CRE-bla Fsk: -10%; ERK AVP inh: 25µM*; Tau fil binding: 0%

What do the screens show for `Cc1cccc(N2CCN(c3cc(C)nc4nnnn34)CC2C)c1` (configuration not stated)?
HEK293 cAMP cs: 4%; TSHR agonist: -1%; CRE-bla Fsk: 10%; ERK AVP inh: 10%; Tau fil binding: -84%
